Data as given in PubChem BioAssay (NCI).
This is part of a sample that, as a whole, favours compounds with a hit. Of some 83,000 tested, about 20% had one in any assay.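 The test compound was applied at a single concentration to cells in 96-well plates for 48 hours, and percent growth was recorded.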 Calls of active or inactive are those of the source. The calls were made as follows: active = growth percent below 10; inactive = the rest.

test system: PC-3 prostate; assay: NCI-60 one-dose screen, 48 h (100 = growth as untreated, 0 = no growth, -100 = all killed); conditions: 10 µM

Structure (SMILES) | growth
Clc1ccc(/C=C2\CCCC3C2=Nc2ccccc2NC3c2ccc(Cl)cc2)cc1 (stereo not given) | 77.3% (inactive)
CCC(c1ccc(OC)cc1)C(CC)c1ccc(O)c(CN2CCN(C)CC2)c1 (stereo not given) | 45.1% (inactive)
CC[C@@H](C(=O)[C@H](C)[C@H](O)[C@@H](C)[C@H]1O[C@H]([C@@H](CC)C(=O)N(CC)CC)CC[C@H]1C)C1O[C@]2(C=C[C@@H](O)[C@]3(CC[C@@](C)([C@H]4CC[C@](O)(CC)[C@H](C)O4)O3)O2)[C@H](C)C[C@@H]1C (stereo not given in full) | 3.64% (active)
c1ccc(/C(=N\Nc2ccc3ccccc3n2)c2ccccn2)cc1 | 19.4% (inactive)
O=C(NCCCNS(=O)(=O)c1ccc(Cl)cc1)Nc1ccc(-n2cc(-c3ccncc3)c(-c3ccc(Cl)c(O)c3)n2)cc1 | 17.3% (inactive)
Nc1ncnc2c1ncn2C1(CO)OCC(O)C(O)C1O (stereo not given) | 103% (inactive)
CN(C)CCOc1ccc(-c2nc3sccn3c2-c2ccnc(S(C)(=O)=O)n2)cc1 | 87.2% (inactive)
CC[C@H]1OC(=O)[C@H](C)[C@@H](O[C@H]2C[C@@](C)(OC)[C@@H](O)[C@H](C)O2)[C@H](C)[C@@H](O[C@@H]2O[C@H](C)C[C@H](N(C)C)[C@H]2O)[C@](C)(OC)C/C(C)=C2/O[C@@]1(C)C=C2C | 53.3% (inactive)
COc1cc(/C=C2\CCCC3=C2NC(N)=NC3c2cc(OC)c(OC)c(OC)c2)cc(OC)c1OC (stereo not given) | 25.9% (inactive)
O=[N+]([O-])c1cccc(/C=N/NC(=S)NC23CC4CC(CC(C4)C2)C3)c1 | 75.9% (inactive)
